{"source": "PubChem BioAssay AID686978", "about": "(National Center for Advancing Translational Sciences (NCATS), 2013)", "note": "Screen size: about 420,000 compounds; about 64,000 (15%) were called active. About 27% were inconclusive and are not listed. The call rests on the fitted dose curve; in most records, active means well fitted inhibition curve with a large enough effect; inconclusive means small, poorly fitted or top-dose-only effect; inactive means flat fitted curve, though single readings scatter. These entries were drawn from the full list. On the % scale 0 is the no-effect control and ±100 the full control effect; potency means the concentration at half of the fitted maximal effect.", "data": [{"experiment": "qHTS for Inhibitors of human tyrosyl-DNA phosphodiesterase 1 (TDP1): qHTS in cells in absence of CPT; further: nearly all actives have a fitted effect of over 55% in size", "settings": "DT40 Tdp1-/- hTDP1 cells, no CPT, ATP luminescence, 48 h; activity change, negative = growth inhibition: at 46.2 µM (top of the series)", "how_it_was_run": "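Growth kinetics read by CellTiter-Glo luminescence after ≥48 hr at 37 °C. Cells: DT40 Tdp1-/- stably carrying human TDP1, 400 per well, compound exposure in the absence of CPT (DMSO vehicle).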", "values": [{"molecule": "CCCCn1c(N)c(N(CC(C)C)C(=O)CN(C)S(=O)(=O)c2ccc(F)cc2)c(=O)[nH]c1=O", "activity change, negative = growth inhibition": "11.9% (inactive)"}, {"molecule": "CC1=C(c2ccc(C)cc2)S(=O)(=O)NC1=NCCCN1CCN(c2cc(C)ccc2C)CC1", "Potency": "3.66 µM (active)"}, {"molecule": "CCOC(=O)c1cc2cc(C)ccc2[nH]1", "activity change, negative = growth inhibition": "-17.6% (inactive)"}, {"molecule": "O=C(O)c1ccc(CSc2nc3cccnc3n2Cc2cccc(F)c2)cc1", "activity change, negative = growth inhibition": "-18.6% (inactive)"}, {"molecule": "O=C(CN1C(=O)c2cccc3cccc(c23)C1=O)N1CCCCC1", "activity change, negative = growth inhibition": "-23.4% (inactive)"}, {"molecule": "CN(c1nc2ccccc2n2c(-c3ccco3)nnc12)S(=O)(=O)c1ccccc1", "activity change, negative = growth inhibition": "-12.7% (inactive)"}, {"molecule": "CCc1[nH]nc(C(=O)N2CCCC(CO)(Cc3ccc(F)cc3F)C2)c1C", "note": "(configuration not stated)", "activity change, negative = growth inhibition": "-24.1% (inactive)"}, {"molecule": "CCOC(=O)c1ccc(NC(=S)N2CCCC2)cc1", "activity change, negative = growth inhibition": "0.979% (inactive)"}, {"molecule": "NC(=O)NC(=O)C(OC(=O)CCNS(=O)(=O)c1ccccc1)c1ccccc1", "note": "(configuration not stated)", "activity change, negative = growth inhibition": "2.11% (inactive)"}, {"molecule": "Cc1ccc(-c2cc(C(=O)NC3CCN(Cc4ccccc4)CC3)c3ccccc3n2)cc1", "Potency": "16.4 µM (active)"}, {"molecule": "CC(=O)OC[C@H]1O[C@@H](O[C@H]2[C@H](O)[C@@H](OC(=O)c3ccccc3C(=O)O)[C@H](O)O[C@@H]2COC(C)=O)[C@H](O)[C@@H](OC(=O)c2ccccc2C(=O)O)[C@@H]1O", "activity change, negative = growth inhibition": "-0.0815% (inactive)"}, {"molecule": "CCOc1cccc(NC(=O)C2CCCN(S(=O)(=O)c3ccc(OC)cc3)C2)c1", "note": "(configuration not stated)", "Potency": "23.1 µM (active)"}, {"molecule": "CCCCOCCCNC(=O)c1ccccc1OCC", "activity change, negative = growth inhibition": "-11.3% (inactive)"}, {"molecule": "COc1ccc(CNC(=O)COCc2cc(-c3cccs3)on2)cc1OC", "Potency": "23.1 µM (active)"}, {"molecule": "CN(C)CCNC(=O)/C(=C/c1cccc([N+](=O)[O-])c1)NC(=O)c1ccccc1", "activity change, negative = growth inhibition": "2.73% (inactive)"}, {"molecule": "Cc1cc(NC(=O)CCS(=O)(=O)c2ccc(F)cc2)no1", "activity change, negative = growth inhibition": "-10% (inactive)"}, {"molecule": "CC1CCN(C(=O)COC(=O)CCC(=O)c2cccs2)CC1", "activity change, negative = growth inhibition": "-4.71% (inactive)"}, {"molecule": "O=C(NCc1ccco1)/C(=C/c1cccc([N+](=O)[O-])c1)NC(=O)c1ccco1", "activity change, negative = growth inhibition": "-7.01% (inactive)"}, {"molecule": "Cc1ccccc1CSc1nnc(Cn2c(=O)sc3ccccc32)n1C", "activity change, negative = growth inhibition": "-17.7% (inactive)"}, {"molecule": "COc1cc2c(cc1OC)CC(=O)N(CCCN(C)C[C@H]1Cc3cc(OC)c(OC)cc31)CC2", "activity change, negative = growth inhibition": "-20.3% (inactive)"}, {"molecule": "COCCNC(=S)N1CCC(NC(=O)C23CC4CC(CC(C4)C2)C3)CC1", "activity change, negative = growth inhibition": "-11.4% (inactive)"}, {"molecule": "O=C1C=C(c2ccnc3cc(Cl)ccc23)C[C@@H](c2ccc3c(c2)OCO3)C1", "Potency": "16.4 µM (active)"}, {"molecule": "COc1cc(OC)c(NC(=O)c2nc(-c3ccncc3)no2)cc1Cl", "activity change, negative = growth inhibition": "-5.54% (inactive)"}, {"molecule": "Cc1ccccc1NC(=O)NCC1CCN(Cc2cccc(Cl)c2)CC1", "activity change, negative = growth inhibition": "0.533% (inactive)"}, {"molecule": "O=C(Nc1ccc(Cl)cc1)c1cnn2c1NC(=C1CC1)C=C2C(F)F", "activity change, negative = growth inhibition": "0.994% (inactive)"}, {"molecule": "COc1cc(=O)n2c(c1C(=O)NCc1ccco1)CCN(Cc1ccccc1)CC2", "activity change, negative = growth inhibition": "-17.1% (inactive)"}, {"molecule": "O=C1NC[C@H](CCCCN2C[C@H](Cc3ccc(O)cc3)N(CC3CCCCC3)C(=O)C2=O)N(CCc2ccccc2)C1=O", "activity change, negative = growth inhibition": "-11.7% (inactive)"}, {"molecule": "COc1ccc(OC)c(/C=N/NC(=O)c2ccc[n+](CC(=O)c3ccccc3)c2)c1", "activity change, negative = growth inhibition": "-16% (inactive)"}, {"molecule": "O=C1/C(=C\\Nc2ccccc2)CCN1c1ncccn1", "activity change, negative = growth inhibition": "-14% (inactive)"}, {"molecule": "CC1CC(C)CN(C/C=C/c2ccccc2[N+](=O)[O-])C1", "note": "(configuration not stated)", "activity change, negative = growth inhibition": "-22.6% (inactive)"}, {"molecule": "COCCOC(=O)C1=C(C)NC(=O)NC1c1ccc(Cl)cc1", "note": "(configuration not stated)", "activity change, negative = growth inhibition": "-8.4% (inactive)"}, {"molecule": "COc1ccc(C(=O)NC2CCCc3c2cnn3-c2cccc(C)c2C)c(OC)n1", "note": "(configuration not stated)", "Potency": "8.2 µM (active)"}, {"molecule": "COc1ccc(C(CNC(=O)COc2ccc([N+](=O)[O-])cc2)N2CCCCC2)cc1", "note": "(configuration not stated)", "activity change, negative = growth inhibition": "-1.85% (inactive)"}, {"molecule": "Cc1ccc(-n2c(C)nnc2SCC(=O)NC2CC2)cc1", "activity change, negative = growth inhibition": "0.716% (inactive)"}, {"molecule": "O=C(Nc1ccc(S(=O)(=O)N2CCOCC2)cc1)C1CCN(S(=O)(=O)c2ccc(Cl)cc2)CC1", "Potency": "10.3 µM (active)"}, {"molecule": "O=C(CNC(=O)COc1ccccc1)NCCc1ccccn1", "activity change, negative = growth inhibition": "5.28% (inactive)"}, {"molecule": "N#CC1=C(N)Oc2cc(N)ccc2C1c1ccccc1", "note": "(configuration not stated)", "Potency": "18.4 µM (active)"}, {"molecule": "CC(=O)Nc1ccc(C(=O)CSc2nnc(Cc3ccccc3)o2)cc1", "activity change, negative = growth inhibition": "-11.9% (inactive)"}, {"molecule": "NC(=O)C1(N2CCCC2)CCN(Cc2ccccc2)CC1", "activity change, negative = growth inhibition": "1.08% (inactive)"}, {"molecule": "Clc1cc(-c2ccc(/C=N/n3cnnc3)o2)ccc1Br", "activity change, negative = growth inhibition": "-18.8% (inactive)"}, {"molecule": "COc1ccc(CC(=O)Nc2nnc3n2CCS3)cc1OC", "activity change, negative = growth inhibition": "-29.4% (inactive)"}, {"molecule": "O=C(CN1CCc2cc3c(cc2C1)OCCCO3)Nc1ccccc1", "Potency": "25.9 µM (active)"}, {"molecule": "COc1ccc(NC(=O)c2cc(-c3cc(OC)c(OC)c(OC)c3)nc3ccccc23)c(OC)c1", "Potency": "8.2 µM (active)"}, {"molecule": "CN1CCN(CC#CCC2(O)c3ccccc3-c3ccccc32)CC1", "activity change, negative = growth inhibition": "-7.87% (inactive)"}, {"molecule": "Cc1ccccc1N1C(=O)C2ON(c3ccccc3)C(c3ccncc3)C2C1=O", "note": "(configuration not stated)", "activity change, negative = growth inhibition": "-8.98% (inactive)"}, {"molecule": "CCOC(=O)C(=O)C1C(=O)Nc2ccccc21", "note": "(configuration not stated)", "activity change, negative = growth inhibition": "5.01% (inactive)"}, {"molecule": "COc1ccccc1N1CCN(CCCNC(=O)c2cnn(-c3ccccc3Cl)c2C2CCN(C(=O)OC(C)(C)C)CC2)CC1", "Potency": "5.8 µM (active)"}, {"molecule": "Cc1ccc(OCC(=O)Nn2cnc3ccccc32)cc1", "activity change, negative = growth inhibition": "-10.1% (inactive)"}, {"molecule": "COc1ccc(NC(=O)CC2C(=O)NC3CCCCC3N2C(=O)c2ccc(F)cc2)cc1", "note": "(configuration not stated)", "activity change, negative = growth inhibition": "-19.5% (inactive)"}, {"molecule": "Cc1ccc(-n2ncc3c(=O)n(Cc4cccc(C(F)(F)F)c4)cnc32)cc1C", "activity change, negative = growth inhibition": "-16.6% (inactive)"}, {"molecule": "O=C(CN1C(=O)NC2(CCCC2)C1=O)Nc1cc(C(F)(F)F)ccc1N1CCOCC1", "activity change, negative = growth inhibition": "-13.1% (inactive)"}, {"molecule": "Cc1cc(C)nc(SCC(=O)c2ccc(Cl)cc2)n1", "activity change, negative = growth inhibition": "-20.5% (inactive)"}, {"molecule": "COc1ccccc1NC(=O)CSc1nnc(C)n1CC1CCCO1", "note": "(configuration not stated)", "activity change, negative = growth inhibition": "-4.72% (inactive)"}, {"molecule": "N#CCCN1CCN(S(=O)(=O)c2ccc(S(=O)(=O)NC3CCCCC3)cc2)CC1", "activity change, negative = growth inhibition": "-18.6% (inactive)"}, {"molecule": "CCOC(=O)CSC1=N/C(=C/c2ccc(-n3cncn3)cc2)C(=O)N1C(C)=O", "Potency": "11.6 µM (active)"}, {"molecule": "O=C(C1CCCO1)N1CCN(C(=S)NC2CC2)CC1", "note": "(configuration not stated)", "activity change, negative = growth inhibition": "1.54% (inactive)"}, {"molecule": "Cc1ccc(C)c(NC2=NCC(=O)N2c2ccc3c(c2)OCCO3)c1", "activity change, negative = growth inhibition": "-0.0277% (inactive)"}, {"molecule": "CC1(C)OC(=O)C2=C(C[C@@H](C3CCCCC3)O[C@@H]2c2ccc(Cl)cc2)O1", "Potency": "20.6 µM (active)"}, {"molecule": "O=C(NCC1CCC(C(=O)O)CC1)OCc1ccccc1", "note": "(configuration not stated)", "activity change, negative = growth inhibition": "-0.127% (inactive)"}, {"molecule": "CCOC(=O)N1CCN(C(=O)c2cc3c(ccc4ccccc43)oc2=O)CC1", "activity change, negative = growth inhibition": "-24.1% (inactive)"}, {"molecule": "NNC(=O)c1cccc(COCC(F)(F)C(F)F)c1", "activity change, negative = growth inhibition": "0.0307% (inactive)"}, {"molecule": "COc1ccc2oc(C)c(NC(C)=O)c2c1", "activity change, negative = growth inhibition": "1.12% (inactive)"}, {"molecule": "CC(C)C(c1nnnn1C1CCCCC1)N1CCN(C(=O)c2ccco2)CC1", "note": "(configuration not stated)", "activity change, negative = growth inhibition": "0.558% (inactive)"}, {"molecule": "Cc1nc(N=C(N)N)nc2c(C)cccc12", "Potency": "20.6 µM (active)"}, {"molecule": "CCn1cc(C(=O)N(C)Cc2ccccc2)c(=O)c2cc(S(=O)(=O)N3CCCCCC3)ccc21", "activity change, negative = growth inhibition": "-3.43% (inactive)"}, {"molecule": "O=C(NNc1ncnc2c1cnn2-c1ccccc1)c1ccco1", "activity change, negative = growth inhibition": "3% (inactive)"}, {"molecule": "COc1ccccc1NC1=NC(c2ccc(Cl)cc2)N=C(N)N1", "note": "(configuration not stated)", "Potency": "5.8 µM (active)"}]}]}
